For assay [1], the target named is Estrogen receptor beta (Homo sapiens) (UniProt Q92731). The assay can be described thus: OT_ER_ERbERb_1440: Odyssey Thera (OT) 24-hour HEK293T Protein-Complementation Assay for Estrogen Receptor-beta/-beta Homodimer (AID 2283380).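 Further: fluorescence gain from ER beta LBD homodimer complementation read by laser scanning cytometry; scored as signal increase over DMSO baseline for both agonists and antagonists.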 An outline of the steps:
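Fluorescence increase, nuclear for agonists or whole-cell for antagonists, relative to DMSO vehicle, quantified by laser scanning cytometer after fixation and Draq5 staining. Readout from 24 h treatment of HEK293T cells carrying complementation-paired ER beta LBD (aa 310-547).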

For assay [2], the target named is Estrogen receptor (Homo sapiens) (UniProt P03372). Briefly: OT_ERa_GFPERaERE_0480: Odyssey Thera (OT) 8-hour HeLa Transcription Induction Assay for Estrogen Receptor (AID 2283381; active means hit-call score of the fitted dose curve at least 0.9, where 1 is the maximum; inactive means score below 0.9). An outline of the steps: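 Human cervical HeLa cells were treated for 8 hours, after which ERE-driven GFP induction was measured by fluorescence microscopy; increases over DMSO baseline defined activity.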

Assay [3] shares this target. The assay can be described thus: OT_ERa_GFPERaERE_0120: Odyssey Thera (OT) 2-hour HeLa Transcription Induction Assay for Estrogen Receptor (AID 2283382). In short, it runs like this: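 Cells (human cervical HeLa) receive compound, incubate 2 hours, then are imaged for fluorescent reporter induction. Images are quantified by high content analysis, and activity is fitted as gain of signal against DMSO.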

The target in assay [4] is Bile acid receptor (Homo sapiens) (UniProt Q96RI1). Briefly: OT_FXR_FXRSRC1_0480: Odyssey Thera (OT) 8-hour HEK293T Protein-Complementation Assay for Farnesoid X receptor/SRC-1 Co-activator (AID 2283383). An outline of the steps:
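PCA, HEK293T, 8 h compound exposure; FXR–SRC-1 binding reconstitutes split reporter; fluorescence intensity; positive-direction fit vs DMSO.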

The target is the same in assay [5]. The assay can be described thus: OT_FXR_FXRSRC1_1440: Odyssey Thera (OT) 24-hour HEK293T Protein-Complementation Assay for Farnesoid X receptor/SRC-1 Co-activator (AID 2283384). In short, it runs like this: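 Measures ligand-driven FXR–SRC-1 co-activator recruitment in HEK293T via fragment complementation, fluorescence intensity at 24 h. DMSO served as negative control and baseline for gain-of-signal fitting.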

Assay [6] concerns guinea pig Dopamine Transporter (DAT), gene 100714898. Briefly: NVS_TR_gDAT: NovaScreen (NVS) Transporter Assay for guinea pig Dopamine Transporter (DAT) (AID 2283369).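 Further: active compounds lower bound radioligand signal relative to DMSO.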 An outline of the steps: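 Primary pass: duplicate wells at 25 uM, threshold e.g. 30% inhibition. Follow-up: singleton concentration-response, highest 50 uM. Radioligand binding on guinea pig striatal membranes, 2 h, filtration scintillation detection.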

For assay [7], the target named is human Serotonin Transporter (SERT), SLC6A4 (gene 6532) (UniProt P31645). Briefly: NVS_TR_hSERT: NovaScreen (NVS) Transporter Assay for human Serotonin Transporter (SERT) (AID 2283372). An outline of the steps:
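Human platelet membrane preparation; displacement of radioligand from serotonin transporter measured after 1 h by filtration and scintillation counting. Single 25 uM duplicate screen, then concentration series for actives, with DMSO as negative baseline.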

Assay [8] has as its target rat Serotonin Transporter (SERT), Slc6a4 (gene 25553) (UniProt P31652). Briefly: NVS_TR_rSERT: NovaScreen (NVS) Transporter Assay for rat Serotonin Transporter (SERT) (AID 2283375). An outline of the steps: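 Using rat forebrain membrane SERT, test chemicals compete with a radioligand for 1 hour, and bound counts are taken by filter-based scintillation. Screening starts at 25 uM in duplicate, followed by concentration series for actives.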

Assay [9] addresses mouse Estrogen Receptor alpha (Era), Esr1 (gene 13982) (UniProt P19785). The assay can be described thus: NVS_NR_mERa: NovaScreen (NVS) Nuclear Receptor Binding Assay for mouse Estrogen Receptor alpha (Era) (AID 2283378).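 Further: hit means loss of bound radioligand signal relative to DMSO.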 An outline of the steps: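 Measurements come from scintillation counting after filtration, taken 18 hours after chemicals were added to a cell-free mouse Era preparation with radioligand. Screening was duplicate at 25 uM, with concurrent positive and negative controls and confirmatory concentration series for actives.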

The target in assay [10] is guinea pig Sigma Receptor, Non-selective Binding, SIGMAR1 (gene 100135589) (UniProt Q60492). Briefly: NVS_OR_gSIGMA_NonSelective: NovaScreen (NVS) Nuclear Receptor Binding Assay for guinea pig Sigma Receptor, Non-selective Binding (AID 2283367). In short, it runs like this:
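Guinea pig brain membrane sigma sites were labelled with a radioligand, and bound radioactivity was counted after filtration 1 h post-dose. Compounds were screened at 25 uM in duplicate, then retested as concentration series when active.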

For assay [11], the target named is Agonist Androgen Response Element (ARE), AR (gene 367) (UniProt P10275). Briefly: OT_AR_ARELUC_AG_1440: Odyssey Thera (OT) 24-hour CHO-K1 Luciferase Assay for Agonist Androgen Response Element (ARE) (AID 2283379). An outline of the steps: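 Readout: luciferase bioluminescence from CHO-K1 ARE-luc cells, measured 24 h post-dosing; agonism = increased mean luminescence vs DMSO controls, fitted in positive direction.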

For assay [12], the target named is human Adenosine Transporter (Adot), SLC29A1 (gene 2030) (UniProt Q99808). The assay can be described thus: NVS_TR_hAdoT: NovaScreen (NVS) Transporter Assay for human Adenosine Transporter (Adot) (AID 2283368). An outline of the steps:
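Binding displacement on U937 extracted protein, read 1 h post-dose by filtration and scintillation counting. Primary duplicate test at 25 uM, then singleton concentration series with 50 uM top; DMSO baseline.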

“And” between values parts separate entries of the source, which are not always exact repeats. Equal values may be shown once. Results filed as inconclusive are left out. A structure can be active in one record and inactive in another. The source made the active and inactive calls. How the source made its calls, unless noted: active means hit-call score of the fitted dose curve at least 0.9, where 1 is the maximum; inconclusive means response in the unintended direction; inactive means score below 0.9.

As a reminder, the AC50 is the midpoint of the concentration-response curve, whichever way the signal moves.

Chain of Estrogen receptor (Homo sapiens) (P03372 whole entry, looked up): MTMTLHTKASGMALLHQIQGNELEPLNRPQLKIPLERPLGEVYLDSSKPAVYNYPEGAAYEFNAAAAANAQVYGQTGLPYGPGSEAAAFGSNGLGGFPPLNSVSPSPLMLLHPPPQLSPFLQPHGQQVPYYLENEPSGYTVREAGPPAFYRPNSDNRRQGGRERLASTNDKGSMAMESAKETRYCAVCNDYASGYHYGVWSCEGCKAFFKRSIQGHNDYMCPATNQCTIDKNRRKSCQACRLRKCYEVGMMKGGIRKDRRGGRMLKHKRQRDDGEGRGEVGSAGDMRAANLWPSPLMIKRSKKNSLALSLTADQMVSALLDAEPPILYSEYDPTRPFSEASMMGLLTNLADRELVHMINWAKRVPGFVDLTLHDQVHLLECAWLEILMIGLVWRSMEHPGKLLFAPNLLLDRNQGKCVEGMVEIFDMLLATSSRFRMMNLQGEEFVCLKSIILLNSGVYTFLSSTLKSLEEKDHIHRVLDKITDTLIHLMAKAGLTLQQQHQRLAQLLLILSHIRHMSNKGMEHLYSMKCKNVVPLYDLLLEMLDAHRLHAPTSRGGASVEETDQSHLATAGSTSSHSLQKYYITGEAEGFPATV
Chain of Estrogen receptor beta (Homo sapiens) (Q92731 whole entry, looked up, the tested form may be a part): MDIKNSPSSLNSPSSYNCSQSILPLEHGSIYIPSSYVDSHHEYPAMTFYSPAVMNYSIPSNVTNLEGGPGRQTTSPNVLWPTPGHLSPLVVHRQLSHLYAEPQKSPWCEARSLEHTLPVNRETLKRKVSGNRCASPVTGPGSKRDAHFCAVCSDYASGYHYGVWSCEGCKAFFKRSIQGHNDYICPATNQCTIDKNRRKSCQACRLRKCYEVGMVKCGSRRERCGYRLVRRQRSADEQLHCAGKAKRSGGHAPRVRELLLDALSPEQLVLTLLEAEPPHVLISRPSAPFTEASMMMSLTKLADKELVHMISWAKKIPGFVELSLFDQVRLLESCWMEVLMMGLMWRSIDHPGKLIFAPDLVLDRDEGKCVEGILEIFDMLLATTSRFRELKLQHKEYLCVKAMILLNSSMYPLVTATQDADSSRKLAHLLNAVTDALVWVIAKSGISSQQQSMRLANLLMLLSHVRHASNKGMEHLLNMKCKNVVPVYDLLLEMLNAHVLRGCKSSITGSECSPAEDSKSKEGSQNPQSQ
Chain of mouse Estrogen Receptor alpha (Era), Esr1 (gene 13982) (P19785 whole entry, looked up): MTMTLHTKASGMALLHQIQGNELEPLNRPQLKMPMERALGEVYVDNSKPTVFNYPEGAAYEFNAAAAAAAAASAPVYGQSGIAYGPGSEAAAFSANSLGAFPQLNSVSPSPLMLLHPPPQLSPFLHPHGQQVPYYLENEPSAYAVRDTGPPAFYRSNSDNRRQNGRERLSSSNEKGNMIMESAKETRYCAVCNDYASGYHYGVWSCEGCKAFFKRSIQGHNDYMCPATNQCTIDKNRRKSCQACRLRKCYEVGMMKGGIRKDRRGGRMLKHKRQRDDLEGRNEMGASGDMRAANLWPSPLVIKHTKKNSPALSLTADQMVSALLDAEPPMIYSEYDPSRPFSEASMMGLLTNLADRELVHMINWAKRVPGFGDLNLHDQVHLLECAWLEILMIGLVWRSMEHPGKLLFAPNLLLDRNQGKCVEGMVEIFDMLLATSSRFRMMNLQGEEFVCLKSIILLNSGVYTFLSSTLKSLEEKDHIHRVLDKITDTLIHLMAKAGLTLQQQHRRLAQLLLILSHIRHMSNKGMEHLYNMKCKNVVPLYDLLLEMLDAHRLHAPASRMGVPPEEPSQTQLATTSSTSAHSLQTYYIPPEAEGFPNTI
Chain of Bile acid receptor (Homo sapiens) (Q96RI1 whole entry, looked up): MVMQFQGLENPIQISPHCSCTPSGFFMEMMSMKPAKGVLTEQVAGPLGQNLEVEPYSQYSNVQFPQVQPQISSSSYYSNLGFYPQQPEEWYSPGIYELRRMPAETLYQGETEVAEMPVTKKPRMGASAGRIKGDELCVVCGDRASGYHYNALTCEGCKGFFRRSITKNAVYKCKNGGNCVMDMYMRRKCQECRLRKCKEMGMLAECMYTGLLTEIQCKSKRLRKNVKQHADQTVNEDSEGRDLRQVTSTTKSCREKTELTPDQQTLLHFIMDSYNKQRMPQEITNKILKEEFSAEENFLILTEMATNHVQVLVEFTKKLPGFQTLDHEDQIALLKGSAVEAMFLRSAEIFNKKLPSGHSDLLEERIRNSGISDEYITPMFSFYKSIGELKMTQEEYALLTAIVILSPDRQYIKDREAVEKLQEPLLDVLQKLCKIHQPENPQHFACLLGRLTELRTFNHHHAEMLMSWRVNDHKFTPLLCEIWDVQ
Chain of guinea pig Sigma Receptor, Non-selective Binding, SIGMAR1 (gene 100135589) (Q60492 whole entry, looked up): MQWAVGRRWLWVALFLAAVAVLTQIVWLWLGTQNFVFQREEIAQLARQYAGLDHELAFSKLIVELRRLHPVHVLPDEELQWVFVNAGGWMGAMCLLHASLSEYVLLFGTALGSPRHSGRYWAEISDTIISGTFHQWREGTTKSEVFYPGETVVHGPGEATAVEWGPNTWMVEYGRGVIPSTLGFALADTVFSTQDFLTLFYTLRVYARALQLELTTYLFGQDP
Chain of human Adenosine Transporter (Adot), SLC29A1 (gene 2030) (Q99808 whole entry, looked up): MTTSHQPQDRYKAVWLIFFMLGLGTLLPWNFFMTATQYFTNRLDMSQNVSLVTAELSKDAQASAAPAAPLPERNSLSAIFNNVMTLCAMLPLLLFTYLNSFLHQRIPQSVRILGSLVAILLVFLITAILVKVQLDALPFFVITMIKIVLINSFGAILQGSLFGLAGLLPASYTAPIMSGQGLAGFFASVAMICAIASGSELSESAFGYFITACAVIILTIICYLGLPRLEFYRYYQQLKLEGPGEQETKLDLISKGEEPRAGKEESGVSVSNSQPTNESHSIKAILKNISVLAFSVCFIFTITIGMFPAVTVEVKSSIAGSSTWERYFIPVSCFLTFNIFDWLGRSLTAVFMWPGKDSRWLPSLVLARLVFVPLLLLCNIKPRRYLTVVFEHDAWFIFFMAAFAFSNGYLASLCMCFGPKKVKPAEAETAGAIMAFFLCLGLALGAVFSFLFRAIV
Chain of Agonist Androgen Response Element (ARE), AR (gene 367) (P10275 whole entry, looked up): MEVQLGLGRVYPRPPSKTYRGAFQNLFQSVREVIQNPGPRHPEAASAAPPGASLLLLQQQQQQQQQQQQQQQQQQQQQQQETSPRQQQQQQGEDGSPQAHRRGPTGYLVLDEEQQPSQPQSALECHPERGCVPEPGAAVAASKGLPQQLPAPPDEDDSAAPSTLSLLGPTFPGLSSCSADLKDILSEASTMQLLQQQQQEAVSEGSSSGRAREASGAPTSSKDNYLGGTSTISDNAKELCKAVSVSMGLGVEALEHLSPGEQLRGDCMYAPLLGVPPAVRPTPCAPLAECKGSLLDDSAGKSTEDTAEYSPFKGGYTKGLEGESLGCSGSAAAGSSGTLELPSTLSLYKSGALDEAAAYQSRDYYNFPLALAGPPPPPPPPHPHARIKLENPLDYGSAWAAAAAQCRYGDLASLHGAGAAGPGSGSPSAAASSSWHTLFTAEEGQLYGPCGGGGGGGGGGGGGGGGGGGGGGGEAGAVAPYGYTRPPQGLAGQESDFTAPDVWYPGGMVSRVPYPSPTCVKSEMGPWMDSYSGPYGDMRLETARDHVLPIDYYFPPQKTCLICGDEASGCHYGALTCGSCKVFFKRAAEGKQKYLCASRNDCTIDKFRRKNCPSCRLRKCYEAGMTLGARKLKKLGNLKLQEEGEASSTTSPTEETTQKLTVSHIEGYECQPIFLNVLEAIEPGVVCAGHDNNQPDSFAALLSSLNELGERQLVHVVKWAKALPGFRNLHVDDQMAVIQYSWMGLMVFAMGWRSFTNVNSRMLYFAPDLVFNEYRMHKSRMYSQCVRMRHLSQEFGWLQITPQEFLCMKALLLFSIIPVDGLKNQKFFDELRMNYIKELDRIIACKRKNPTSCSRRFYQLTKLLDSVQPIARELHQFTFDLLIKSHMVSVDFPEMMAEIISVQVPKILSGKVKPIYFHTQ
Chain of rat Serotonin Transporter (SERT), Slc6a4 (gene 25553) (P31652 whole entry, looked up): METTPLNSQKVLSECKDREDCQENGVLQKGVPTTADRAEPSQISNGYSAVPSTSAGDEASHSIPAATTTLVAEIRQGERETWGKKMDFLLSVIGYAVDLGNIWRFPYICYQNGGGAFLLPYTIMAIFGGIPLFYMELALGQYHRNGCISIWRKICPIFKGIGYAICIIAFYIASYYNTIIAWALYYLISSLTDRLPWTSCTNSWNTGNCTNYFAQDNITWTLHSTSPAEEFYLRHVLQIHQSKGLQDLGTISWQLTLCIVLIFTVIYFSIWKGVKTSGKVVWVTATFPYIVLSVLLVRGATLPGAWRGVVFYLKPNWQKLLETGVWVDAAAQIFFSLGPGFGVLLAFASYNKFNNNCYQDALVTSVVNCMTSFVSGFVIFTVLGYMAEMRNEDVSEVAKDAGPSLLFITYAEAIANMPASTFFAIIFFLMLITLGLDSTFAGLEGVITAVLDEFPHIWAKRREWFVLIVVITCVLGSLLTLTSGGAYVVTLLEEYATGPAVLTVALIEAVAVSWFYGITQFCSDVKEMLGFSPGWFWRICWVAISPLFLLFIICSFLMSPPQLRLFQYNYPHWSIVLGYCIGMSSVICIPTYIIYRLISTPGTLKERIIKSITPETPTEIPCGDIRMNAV

Take `CCCCOC(=O)[C@@H](C)Oc1ccc(Oc2ccc(C(F)(F)F)cn2)cc1`: the compound was classed as inactive in assay [1], in [2] and in assay [5]. For the same compound, the AC50 in assay [3] is 46.5 µM (active); in [4], 58.9 µM (active).

On to `CN(C)C(=O)Nc1ccc(Cl)c(Cl)c1`, for which the call in assay [2] and in assay [3] was inactive.

`CCOC(=O)C(C)Oc1ccc(Oc2nc3ccc(Cl)cc3o2)cc1` (stereo unspecified): the compound was classed as inactive in assay [1] and in [5]. In addition, the AC50 in [4] was 35.9 µM (active).

As to `O=C(Nc1ccc([N+](=O)[O-])cc1Cl)c1cc(Cl)ccc1O`, the result in assay [1], in [2] and in [3] was inactive. The AC50 in assay [4] was 5.91 µM (active); in assay [5] it was 1.21 µM (active).

`CCN(Cc1c(F)cccc1Cl)c1c([N+](=O)[O-])cc(C(F)(F)F)cc1[N+](=O)[O-]`: the call in assay [6], in assay [1] and in assay [4] was inactive. The AC50 in [2] is 3.54 µM (active); in assay [3], 6.39 µM (active).

In the case of `COc1c(Cl)ccc(Cl)c1C(=O)O`, the call in assay [7], in assay [8], in assay [1], in assay [2] and in [3] was inactive.

`C#CCOC(=O)[C@@H](C)Oc1ccc(Oc2ncc(Cl)cc2F)cc1`: the outcome in assay [1], in assay [2], in [3], in [4] and in [5] was inactive.

As to `CCOC(=O)c1ccc(O)cc1`, the outcome in assay [8], in assay [9], in assay [1], in assay [2], in assay [3] and in [4] was inactive. In addition, in assay [5], the outcome was inactive. In assay [1], the AC50 is 28.6 µM (active) and 25.9 µM (active) and 32.9 µM (active).

On to `CCC(C)OC(=O)N1CCCCC1CCO` (stereo unspecified), for which the AC50 in assay [10] was 31.1 µM (active). For the same compound, the compound was classed as inactive in [1], in [4] and in [5].

As to `CCCOC(=O)c1ccc(C(=O)OCCC)nc1`, the compound was called inactive in assay [11], in [1], in [2], in assay [3] and in [4]. Moreover, in assay [5], the AC50 is 13.2 µM (active).

`CCSC(=O)N(CC(C)C)CC(C)C`: the compound was classed as inactive in assay [11], in [1], in assay [2] and in [3].

Regarding `CCNc1nc(N)nc(Cl)n1`, the compound was classed as inactive in assay [1].

As to `CC(=O)[C@H]1CC[C@H]2[C@@H]3CCC4=CC(=O)CC[C@]4(C)[C@H]3CC[C@]12C`, the AC50 in assay [10] was 1.16 µM (active); in assay [12] it was 6.22 µM (active); in assay [9] it was 17.4 µM (active). Besides, the outcome in assay [6], in assay [9], in assay [1], in [2] and in assay [3] was inactive.

As to `CCCN(CCC)c1c([N+](=O)[O-])cc(C(F)(F)F)c(N)c1[N+](=O)[O-]`, the call in assay [1] was inactive. Also, the AC50 in assay [2] is 1.3 µM (active); in [3] it was 0.895 µM (active); in assay [4], 56.9 µM (active); in assay [5], 50 µM (active).

Regarding `CCC(O)=C1C(=O)CC(C(=O)O)CC1=O` (stereo unspecified), in assay [12], the compound was classed as inactive.

In the case of `CCN(CC)C(=O)c1cccc(C)c1`, the result in assay [1], in assay [2], in [3] and in assay [4] was inactive.

For the compound `CC(C)(C)[C@@H](O)[C@@H](Cc1ccc(Cl)cc1)n1cncn1`, the AC50 in assay [6] is 4.16 µM (active). Also, the call in [1], in assay [4] and in [5] was inactive.

As for `COC(=O)c1ccc(I)cc1S(=O)(=O)NC(=O)Nc1nc(C)nc(OC)n1`, the call in assay [1] was inactive.

The values above are taken from PubChem BioAssay (EPA / NIEHS).
